Laboratory results from PubChem BioAssay (Tox21).
Inconclusive results are not listed. A call without a number means that no potency is given here. Unmarked numbers belong to inactive results. The source made the active and inactive calls. Calls come from the whole dose curve.
Potency is the fitted concentration of half-maximal effect.

The molecules below were run against Peroxisome proliferator-activated receptor delta (Homo sapiens) (UniProt Q03181) (assay: qHTS assay to identify small molecule agonists of the peroxisome proliferator-activated receptor delta (PPARd) signaling pathway (AID 743212)). Settings: HEK293H PPARd-UAS-bla, beta-lactamase FRET ratio, 17 h; series mostly up to 62.6 µM.
Peroxisome proliferator-activated receptor delta (Homo sapiens), sequence (Q03181 whole entry, looked up): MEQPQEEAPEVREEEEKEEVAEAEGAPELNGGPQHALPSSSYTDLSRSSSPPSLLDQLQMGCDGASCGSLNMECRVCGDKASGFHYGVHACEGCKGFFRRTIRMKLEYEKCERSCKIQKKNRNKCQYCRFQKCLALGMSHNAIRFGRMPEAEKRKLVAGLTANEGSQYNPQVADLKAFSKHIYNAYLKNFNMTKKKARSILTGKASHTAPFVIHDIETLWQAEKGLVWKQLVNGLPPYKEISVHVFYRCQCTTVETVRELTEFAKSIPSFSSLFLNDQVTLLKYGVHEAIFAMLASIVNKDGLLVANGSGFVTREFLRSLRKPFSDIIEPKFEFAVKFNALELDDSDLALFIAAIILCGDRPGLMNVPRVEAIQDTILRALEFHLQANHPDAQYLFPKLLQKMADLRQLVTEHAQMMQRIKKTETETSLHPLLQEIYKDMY
From the text: U.S. Tox21 Program National Center for Advancing Translational Sciences [NCATS] NIH Chemical Genomics Center [NCGC] U.S. Environmental Protection Agency [EPA] National Institutes of Environmental Health Sciences [NIEHS] National Toxicology Program [NTP] U.S. Food and Drug Administration [FDA] Tox21 Assay Overview: The peroxisome proliferator-activated receptors (PPARs) are lipid-activated transcription factors of the nuclear receptor superfamily with three distinct subtypes namely PPAR alpha, PPAR delta (PPARd) and PPAR gamma. All these subtypes heterodimerizes with Retinoid X receptor (RXR) and have different physiological functions. […] To identify the compounds that activate PPAR-delta signaling, GeneBLAzer PPAR delta UAS-bla HEK293H cell line (Invitrogen, Carlsbad, CA, USA) containing a beta-lactamase reporter gene under the control of an Upstream Activator Sequence (UAS) was used to screen the Tox21 compound library.
Tox21 Assay Protocol Summary: PPARd-bla cells were dispensed at 3000 cells/6uL/well in 1536-well black wall/clear bottom plates using a Multidrop Combi (Thermo Fisher Scientific, Waltham, MA) dispenser. After the assay plates were incubated at 37 C and 5% CO2 for 5 h, 23 nL of compounds dissolved in DMSO, positive controls or DMSO only was transferred to the assay plate by a Pintool station (Kalypsys, San Diego, CA). The assay plates were incubated at 37C for 17 h. After 1 uL of LiveBLAzerTM B/G FRET substrate was added using a Bioraptr Flying Reagent Dispenser (FRD) workstation (Beckman Coulter, Indianapolis, IN, USA), the plates were incubated at room temperature for 2 h, and fluorescence intensity was measured by an Envision plate reader (PerkinElmer, Shelton, CT).
For CCCCC(CC)COC(=O)CCCCC(=O)OCc1ccccc1 (stereo not given), the Potency was “inactive”.
NC(=O)c1cccc([N+](=O)[O-])c1 was tested, and the Potency was “inactive”.
With CC(=O)CC(=O)Nc1ccc(S(=O)(=O)O)cc1 the Potency was “inactive”.
With CN(C)[C@@H](CCOc1cccc2ccccc12)c1ccccc1 the Potency was “inactive”.
For CCCCCCCCCCCC(=O)OCC(C)OC(=O)CCCCC(=O)O (stereo not given), the Potency was “inactive”.
In the case of CCCCCCCCCCCCOC(=O)c1ccc(O)cc1, the Potency is reported as “inactive”.
In the case of O[C@@H]([C@H](O)[C@H](O)CBr)[C@H](O)CBr, the Potency is reported as “inactive”.
In the case of CCN(CC)C(=O)c1cc(S(=O)(=O)Cc2ccccc2)c(N2CCC(c3ccccc3)CC2)cc1N(CC)CCN(C)C, the Potency is reported as “inactive”.
For Nc1nc2c(ncn2COCCO)c(=O)[nH]1, the Potency was “inactive”.
O=C(O)Cc1ccccc1Nc1c(Cl)cccc1Cl was tested, and the Potency was “inactive”.
For CC1(C)CC(O)CC(C)(C)N1, the Potency was “inactive”.
In the case of CC(C)OC(=O)C(O)(CC(=O)O)CC(=O)O, the Potency is reported as “inactive”.
With CC(C)(C)CC(C)(C)c1ccc(Nc2ccc(C(C)(C)CC(C)(C)C)cc2)cc1 the activation was 5.67% [at 5.95 µM].
For Cc1c(C)c2c(c(C)c1O)CC[C@@](C)(CCC[C@H](C)CCC[C@H](C)CCCC(C)C)O2, the Potency was “inactive”.
In the case of CC(C)(C)C1CCC(=O)CC1, the Potency is reported as “inactive”.
Cc1cccc(C(=O)O)c1O was tested, and the Potency was “inactive”.
CC(C)(C)NSc1nc2ccccc2s1 was tested, and the Potency was “inactive”.
For COc1ccc(NC(=O)CC(C)=O)cc1, the Potency was “inactive”.
In the case of OC12N=C(c3ccccc3)SC1Cc1cc(Cl)ccc12 (stereo not given), the Potency is reported as “inactive”.
In the case of C[Si](Cl)(c1ccccc1)c1ccccc1, the Potency is reported as “inactive”.
CN(C)Cc1ccccc1O was tested, and the Potency was “inactive”.
In the case of COC(=O)c1ccccc1OC, the Potency is reported as “inactive”.
For CCCCOC(=O)CC, the Potency was “inactive”.
O=C(O)O gave an activation of -0.685% [at 5.95 µM].
For COc1cc(S(=O)(=O)O)c(C)cc1N=Nc1c(O)ccc2cc(S(=O)(=O)O)ccc12, the Potency was “inactive”.
With CCC(C)n1ncn(-c2ccc(N3CCN(c4ccc(OC[C@H]5CO[C@](Cn6cncn6)(c6ccc(Cl)cc6Cl)O5)cc4)CC3)cc2)c1=O (stereo not given in full) the Potency was “inactive”.
In the case of FC(F)(F)c1cccc(Cl)c1, the Potency is reported as “inactive”.
For Nc1ccc(NCCO)c([N+](=O)[O-])c1, the Potency was “inactive”.
O=S(=O)(O)c1ccc(Nc2nc(Nc3ccc(/C=C/c4ccc(Nc5nc(Nc6ccc(S(=O)(=O)O)cc6)nc(N(CCO)CCO)n5)cc4S(=O)(=O)O)c(S(=O)(=O)O)c3)nc(N(CCO)CCO)n2)cc1 was tested, and the Potency was 33.1 µM (active).
With CC(CCc1ccccc1)NCC(O)c1ccc(O)c(C(N)=O)c1 (stereo not given) the Potency was “inactive”.
For Nc1nc(N)nc(-c2cc(Cl)ccc2Cl)n1, the Potency was “inactive”.
With CCCCCCOC(=O)C(C)CC (stereo not given) the Potency was “inactive”.
In the case of O=S(=O)(O)c1ccc(N=Nc2c(O)ccc3ccccc23)cc1, the Potency is reported as “inactive”.
O=c1[nH]c(=O)n([C@H]2C[C@H](O)[C@@H](CO)O2)cc1F was tested, and the Potency was “inactive”.
For CCCCNS(=O)(=O)c1ccc(C)cc1, the Potency was “inactive”.
For CCOc1ccc2ccccc2c1C(=O)N[C@@H]1C(=O)N2[C@@H]1SC(C)(C)[C@@H]2C(=O)O, the Potency was “inactive”.
In the case of CCCNCCC, the Potency is reported as “inactive”.
With Cc1c(C)c([N+](=O)[O-])c(C(C)(C)C)c([N+](=O)[O-])c1C the Potency was “inactive”.
In the case of CCCCCCCCCCCCOCCOCCOCCOCCOCCOCCOCCOCCOCCO, the Potency is reported as “inactive”.
For CCC(=O)OC(=O)CC, the Potency was “inactive”.
